# Screening results as filed in PubChem.
# Compounds with a hit are over-represented: about 3.2% of the library has one in this group of screens.
# Tau ThT inhib: qHTS for Inhibitors of Tau Fibril Formation, Thioflavin T Binding; Microtubule-associated protein tau (Homo sapiens), P10636; recombinant tau K18 P301L, heparin-induced fibrillization, ThT fluorescence; Potency, µM (titrated, usually from 57.4 µM), hits mostly inhibitors; 2.1% of 270,000 active; AID 1460, 2008; also: nearly all actives have a fitted effect of over 55% in size
# Target sequence (P10636 561-689 P618L limits assumed): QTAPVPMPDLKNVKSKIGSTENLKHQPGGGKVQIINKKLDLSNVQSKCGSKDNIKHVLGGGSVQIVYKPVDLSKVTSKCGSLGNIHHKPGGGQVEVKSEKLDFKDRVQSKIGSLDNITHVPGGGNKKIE
#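 Tau K18 P301L fragment (15 uM unlabeled plus 0.24 uM Alexa 594-labeled) in 100 mM sodium acetate pH 7 with compound, fibrillization induced by 20 uM heparin for 6 hr at 37 C. Thioflavin T (30 uM) added, fluorescence read after 1 hr (ex 450, em 510 nm).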
# LMNA splice mod: qHTS Assay for Modulators of Lamin A Splicing; HeLa LMNA splicing GFP/RFP minigene ratio, 48 h; Potency, µM (top dose mostly 46.1 µM), most hits filed as inhibitors; 0.01% of 200,000 active; active = well fitted inhibition curve with a large enough effect in the signal ratio, with a control signal flat, not every such curve was filed as active; inconclusive = small, poorly fitted or top-dose-only effect, or effect the other way, or a change in a side signal; the % refers to the signal ratio
#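 Read-out is the ratio of GFP to DsRed2 object intensity, acquired by 488 nm laser-scanning cytometry on HeLa lamin A-EGFP minigene reporter cells. Compound incubation 48 hrs at 37 °C in Opti-MEM with 2% FBS; DMSO 0.5% final.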
# Tau fluor counter: Counterscreen qHTS for Inhibitors of Tau Fibril Formation, Fluorescence Polarization. tau K18 P301L Alexa594 fluorescence, heparin fibrillization. Potency, µM (titrated, usually from 57.7 µM). 0.93% of 280,000 active. AID 1463, 2008; also: nearly all actives have a fitted effect of over 55% in size
#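 Human tau K18 P301L (15 uM unlabeled, 0.24 uM Alexa 594-labeled) in 100 mM sodium acetate pH 7 with 20 uM heparin, 6 hr at 37 C. ThT 30 uM added, 1 hr ambient; Alexa 594 FP and total fluorescence read at 555/632 nm.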
# CBFb-RUNX1 inh: qHTS Assay for Compounds Blocking the Interaction Between CBF-beta and RUNX1 for the Treatment of Acute Myeloid Leukemia; Runt-related transcription factor 1 (Homo sapiens) + Core-binding factor subunit beta …; AlphaScreen CBFb-His/RUNX1-biotin binding, biochemical; Potency, µM (titrated, usually from 59.8 µM), usual class: inhibitors; 230,000 tested, under 10 active
#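 Room-temperature protein-protein interaction test with 30 nM each of His-tagged CBF-beta and biotinylated RUNX1, 15 min with compound, then 90 min with nickel plus streptavidin beads. Signal read in AlphaScreen mode.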
# JMJD2E inh: qHTS Assay for Inhibitors of Human Jumonji Domain Containing 2E (JMJD2E). Potency, µM (highest dose often 57.1 µM), hits mostly inhibitors. 1.6% of 230,000 active. Lysine-specific demethylase 4E (Homo sapiens), B2RXH2. JMJD2E catalytic domain, FDH-coupled NADH fluorescence (FDH is formaldehyde dehydrogenase); also: nearly all actives have a fitted effect of over 50% in size
# Target sequence (B2RXH2 1-337 limits assumed): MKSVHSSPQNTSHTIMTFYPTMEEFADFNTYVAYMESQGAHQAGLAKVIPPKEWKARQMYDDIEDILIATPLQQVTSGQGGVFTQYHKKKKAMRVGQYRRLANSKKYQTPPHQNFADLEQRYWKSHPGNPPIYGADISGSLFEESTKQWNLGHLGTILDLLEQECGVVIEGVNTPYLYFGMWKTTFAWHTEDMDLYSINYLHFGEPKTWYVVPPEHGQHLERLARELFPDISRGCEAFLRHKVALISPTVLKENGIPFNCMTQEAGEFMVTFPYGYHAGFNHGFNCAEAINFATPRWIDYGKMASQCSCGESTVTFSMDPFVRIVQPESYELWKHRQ
# Tau FP inhib: qHTS for Inhibitors of Tau Fibril Formation, Fluorescence Polarization; Microtubule-associated protein tau (Homo sapiens), P10636; K18 P301L tau heparin fibrillization, Alexa594 FP, 6 h; Potency, µM (highest dose often 57.7 µM), hits mostly inhibitors; 0.39% of 280,000 active; AID 1468, 2008; also: nearly all actives have a fitted effect of over 55% in size
#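 Steps: dispense K18 P301L tau (15 uM plus 0.24 uM Alexa 594 tracer, final) in pH 7 sodium acetate; add compound; add heparin (20 uM final); incubate 6 hr, 37 C; add ThT (30 uM final); after 1 hr ambient, read FP.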
# Numbers stand for hits; - = inactive; ? = inconclusive; . = no result given; [ ] = remark or other dose. Unless noted, calls follow the shape of the dose curve; as a rule, active = well fitted curve in the direction sought with a large enough effect; inconclusive = small, poorly fitted or top-dose-only effect, or another doubt; inactive = no such curve, though single readings can be large; an effect the other way counts as inactive or inconclusive.
SMILES,Tau ThT inhib,LMNA splice mod,Tau fluor counter,CBFb-RUNX1 inh,JMJD2E inh,Tau FP inhib
CCOc1ccccc1-n1nnc(-c2nsc(NC(=O)c3ccc(C)cc3)n2)c1C,-,.,-,.,.,-
Cc1cccc(OCC(=O)NNc2c3ccccc3nc3ccccc23)c1,?,-[0.0737 µM],14µM[quencher],-,-,-
COc1ccc2nc(S(=O)Cc3ncc(C)c(OC)c3C)[nH]c2c1 (stereo unspecified),32µM,?,-,-,25µM,?
Cc1cnc(CNc2nc(-c3cccc(NS(C)(=O)=O)c3)nc3ccccc23)cn1,.,-,.,.,.,.
CCOc1cc(N2CCOCC2)c(OCC)cc1NC(C)C(=O)N1CCC(C)CC1 (stereo unspecified),?,-,-,-,11µM,?
O=C(O)CCC/C=C\C[C@@H]1[C@@H](CC[C@@H](O)CCc2ccccc2)[C@H](O)C[C@@H]1O,.,.,.,-,.,.
CC(C)C(=O)c1ccc(O)c(O)c1,-,.,-,-,25µM,-
CCOc1ccc(NC(=O)c2ccc3c(c2)CCN3S(=O)(=O)c2ccc(Cl)cc2)cc1,-,.,?,.,.,-
O=c1cc(-c2c(F)c(F)c(F)c(F)c2F)oc2c(F)c(F)c(F)c(F)c12,14µM,?,?,-,-,?
CCc1ccc(S(=O)(=O)c2cn(C)c3cc(N4CCCCC4C)c(F)cc3c2=O)cc1 (stereo unspecified),-,-,-,.,.,-
CC(C)(C)c1ccc(NC(=O)CSc2nnc(-c3n[nH]c4ccccc34)o2)cc1,-,?,?,-,-,31.6µM
CCCCNc1cc(C(=O)O)cc(S(N)(=O)=O)c1Oc1ccccc1,-,?,-,-,25µM,-
Cc1ccc(S(=O)(=O)OCCc2ccccc2)cc1,-,.,-,-,-,-
N#C/C(=C/c1ccc(-c2ccc(S(N)(=O)=O)cc2)o1)C(=O)Nc1ccccc1,?,?,-,-,?,-
Cc1ccc(NCC(=O)c2ccc([N+](=O)[O-])cc2)cc1,18µM,.,?,-,-,?
COc1cccc(-c2noc(COc3cccc(C)c3C)n2)c1,-,.,-,.,.,-
O=C(Cn1ccn(-c2ccc(F)cc2)c(=O)c1=O)Nc1ccccc1C(F)(F)F,-,-,-,.,.,?
COc1cccc(C(=O)/C(C#N)=N/Nc2cccc(-c3ccnc(C)n3)c2)c1,5µM,.,?,-,-,-
O=C1CC(c2ccco2)CC(O)=C1C=NCCO (stereo unspecified),-,-,-,-,-,-
N#C/C(=C\c1ccc(N2CCOCC2)o1)C(=O)Nc1ccc(O)cc1,14µM,?,-,-,-,-
COc1ccccc1C(=O)/C=C/c1ccc(N2CCCCC2)c([N+](=O)[O-])c1,4µM,?,?,-,-,-
Cc1cccc(OCc2ccc(-c3nc(C#N)c(NCc4cccnc4)o3)o2)c1,?,-,?,.,.,?
S=c1[nH]c2ccccc2s1,-,.,-,?,20µM,-
Cc1ccc(S(=O)(=O)Nc2ccccc2C(=O)OC(C)C(=O)Nc2ccc3ccccc3c2)cc1[N+](=O)[O-] (stereo unspecified),-,?,-,-,-,-
CCc1ccccc1N(CC)C(=O)c1c(C)oc2ncnc(N3CCOCC3)c12,-,-,-,.,.,-
SMILES,Tau ThT inhib,LMNA splice mod,Tau fluor counter,CBFb-RUNX1 inh,JMJD2E inh,Tau FP inhib
N[C@]1(C(=O)O)CCc2cc(P(=O)(O)O)ccc21,-,.,-,-,40µM,-
CC(C)n1c(O)c(N=Nc2ccc(Cl)c(C(=O)O)c2)c2ccccc21,15.8µM,.,-,-,-,-
Clc1ccccc1-c1nc(NCc2cccnc2)c2ccccc2n1,.,-,.,.,.,.
Cc1cc([N+](=O)[O-])ccc1-c1ccc(C2Nc3ccccc3C(=O)N2O)o1 (stereo unspecified),14µM,?,?,-,28µM,-
CC(=O)C1CCC2C3CC=C4CC(O)CC[C@@]4(C)C3CC[C@]12C (stereo partly specified),-,.,-,-,-,-
Cc1cc(C)c(C(CC(=O)c2cccs2)C(C#N)C#N)c(C)c1 (stereo unspecified),25µM,?,-,-,-,-
CC(=O)Nc1ccc(NC(=O)C(Cc2ccccc2)NS(=O)(=O)c2ccc3c(c2)oc(=O)n3C)cc1 (stereo unspecified),-,.,-,.,.,-
CCOC(=O)N=Nc1c(O)n(CC)c2ccccc12,-,-,-,-,-,-
CCCCCCCCCCCCCCCC(N)=O,-,.,-,-,-,-
Oc1ccc(CNc2ccc(F)cc2)c2cccnc12,?,?,-,-,7.9µM,-
O=C(Nc1nnc(S(=O)(=O)N2CCN(c3ccc(F)cc3)CC2)s1)c1ccc(Cl)cc1,?,-,-,.,.,-
C[C@H]1c2cccc(O)c2C(O)=C2C(=O)[C@]3(O)C(O)=C(C(N)=O)C(=O)[C@@H](N(C)C)[C@@H]3[C@@H](O)[C@@H]21,-,.,-,-,20µM,-
Cc1ccc(NC2=C(Cl)C(=O)c3ccccc3C2=O)cc1,2.2µM,?,?,-,-,?
CC(=O)Nc1ccc(N2N=C(C)C(N=Nc3ccccc3)C2=O)cc1 (stereo unspecified),4.5µM,-,-,-,-,-
NC(=S)N/N=C/c1cccc(O)c1O,?,?,-,.,35µM,-
O=S(=O)(Nc1ccc(Br)cc1F)c1ccc2nc(-c3ccccc3)[nH]c2c1,?,.,-,.,.,14µM
CC(C)c1cc[n+](-c2nc([O-])sc2C=O)cc1,35.5µM,-,-,-,?,-
Cc1cc(NC(=O)c2sc(Nc3ccc(F)c(Cl)c3)nc2N)no1,?,.,?,-,-,-
Cc1cc(F)ccc1S(=O)(=O)NCC(c1ccco1)S(=O)(=O)c1cccs1 (stereo unspecified),-,-,-,.,.,-
O=C(/C=C/c1ccco1)NC(=S)Nc1ccc(Cl)cn1,22.4µM,-,?,?,?,-
C=CCCC(=O)Nc1nc(C)c(-c2csc(Nc3ccc(Cl)cc3Cl)n2)s1,7.94µM,-,14.1µM[quencher],-,-,-
O=C(c1ccc(OCCCc2cnc[nH]2)cc1)C1CC1,.,.,.,-,.,.
CC1=Nc2ccccc2/C1=C/c1sc(=O)n(CC(=O)N2CCCC2)c1O,-,-,?,-,-,-
